Measurements: PubChem BioAssay (EPA / NIEHS)
Activity calls are given as the source filed them. The calls were made as follows: active = hit-call score of the fitted dose curve at least 0.9, where 1 is the maximum; inactive = score below 0.9.

Key:
[1] = read-out: Tumor necrosis factor receptor superfamily member 6 (Homo sapiens) (UniProt P25445); test: LTEA_HepaRG_FAS: Life Technologies and Expression Analysis (LTEA) Assay for Fas cell surface death receptor (FAS) using HepaRG (AID 2283447); settings: mRNA level, 48 h; actives raise or lower the signal
In short: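 Differentiated human HepaRG cells, pre-cultured 48 h, were exposed in duplicate for 48 h to 8-point half-log concentrations (top 100 uM, 0.5% DMSO) in serum-free induction medium; FAS mRNA measured by qRT-PCR, normalized to ACTB/GAPDH/POLR2A, bidirectional fit versus DMSO.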

[2] = read-out: Fatty acid synthase (Homo sapiens) (UniProt P49327); test: LTEA_HepaRG_FASN: Life Technologies and Expression Analysis (LTEA) Assay for Fatty Acid Synthase (FASN) using HepaRG (AID 2283448); settings: mRNA level, 48 h; actives raise or lower the signal
In short: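 HepaRG, 48 h exposure, 8-pt half-log series top 100 uM, 0.5% DMSO vehicle, duplicates. Readout: FASN transcript by Fluidigm qRT-PCR; housekeeping-normalized; bidirectional curve fit vs DMSO baseline.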

[3] = read-out: Cyclin D2 (CCND2), CCND2 (gene 894); test: LTEA_HepaRG_CCND2: Life Technologies and Expression Analysis (LTEA) Assay for Cyclin D2 (CCND2) using HepaRG (AID 2283449); settings: mRNA level, 48 h; actives raise or lower the signal;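 also: CCND2 transcript measured by TaqMan qRT-PCR and normalised to three housekeeping genes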
In short: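 In this HepaRG study, an eight-point concentration series (max 100 uM, 0.5% DMSO) is applied for 48 h. CCND2 mRNA change is derived by qRT-PCR normalised to ACTB, GAPDH and POLR2A.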

[4] = read-out: Cyclin Dependent Kinase Inhibitor 1A (CDKN1A), CDKN1A (gene 1026); test: LTEA_HepaRG_CDKN1A: Life Technologies and Expression Analysis (LTEA) Assay for Cyclin Dependent Kinase Inhibitor 1A (CDKN1A) using HepaRG (AID 2283450); settings: mRNA level, 48 h; actives raise or lower the signal
In short: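 Read-out is CDKN1A mRNA by TaqMan qRT-PCR, normalized to three housekeeping genes and fitted in both directions against the DMSO baseline. Human HepaRG cells were treated 48 h with test chemicals up to 100 uM in half-log steps, 0.5% DMSO.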

[5] = read-out: Cyclin D1 (CCND1), CCND1 (gene 595); test: LTEA_HepaRG_CCND1: Life Technologies and Expression Analysis (LTEA) Assay for Cyclin D1 (CCND1) using HepaRG (AID 2283451); settings: mRNA level, 48 h; actives raise or lower the signal;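 as to AC50: TaqMan qRT-PCR transcript level normalised to ACTB GAPDH and POLR2A housekeeping genes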
In short: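 HepaRG plated 48 h, medium switched to serum-free induction medium, chemicals added in duplicate (top 100 uM, half-log steps, 0.5% DMSO) for 48 h, cells lysed, RNA measured by TaqMan qRT-PCR.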

[6] = read-out: catalase (CAT), CAT (gene 847); test: LTEA_HepaRG_CAT: Life Technologies and Expression Analysis (LTEA) Assay for catalase (CAT) using HepaRG (AID 2283452); settings: mRNA level, 48 h; actives raise or lower the signal;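 as to AC50: TaqMan qRT-PCR signal normalized to ACTB GAPDH and POLR2A housekeeping genes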
In short: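 Differentiated HepaRG cells in serum-free induction medium were dosed 48 h in duplicate, eight half-log concentrations from 100 uM in 0.5% DMSO. Transcript measured by TaqMan qRT-PCR, normalised to ACTB/GAPDH/POLR2A, fitted bidirectionally against DMSO.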

[7] = read-out: flavin-containing dimethylaniline monooxygenases 3 (FMO3), FMO3 (gene 2328); test: LTEA_HepaRG_FMO3: Life Technologies and Expression Analysis (LTEA) Assay for flavin-containing dimethylaniline monooxygenases 3 (FMO3) using HepaRG (AID 2283453); settings: mRNA level, 48 h; actives raise or lower the signal;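 as to AC50: FMO3 transcript by TaqMan qRT-PCR normalized to ACTB GAPDH and POLR2A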
In short: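 Eight-point concentration-response in serum-free HepaRG cultures (top 100 uM, 0.5% DMSO, 48 h). Read-out: FMO3 mRNA level normalized to three endogenous control genes, fitted bidirectionally versus vehicle.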

[8] = read-out: Cytochrome P450 (CYP1A1), CYP1A1 (gene 1543); test: LTEA_HepaRG_CYP1A1: Life Technologies and Expression Analysis (LTEA) Assay for Cytochrome P450 (CYP1A1) using HepaRG (AID 2283454); settings: mRNA level, 48 h; actives raise or lower the signal
In short: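 HepaRG, 48 h post-plating switched to serum-free induction medium; 8-pt conc-response (top 100 uM, half-log, 0.5% DMSO), duplicates, 48 h. Lysis in RLT, TaqMan qRT-PCR for CYP1A1; gain or loss vs DMSO.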

[9] = read-out: CFLAR gene, CFLAR (gene 8837); test: LTEA_HepaRG_CFLAR: Life Technologies and Expression Analysis (LTEA) Assay for CFLAR gene using HepaRG (AID 2283455); settings: mRNA level, 48 h; actives raise or lower the signal
In short: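 Gain- or loss-of-signal changes in CFLAR transcript were fitted bidirectionally relative to 0.5% DMSO. Cells (HepaRG, duplicate wells) were dosed for 48 h across eight half-log concentrations topping at 100 uM; quantitation by TaqMan qRT-PCR.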

[10] = read-out: Forkhead box O1 (FOXO1), FOXO1 (gene 2308); test: LTEA_HepaRG_FOXO1: Life Technologies and Expression Analysis (LTEA) Assay for Forkhead box O1 (FOXO1) using HepaRG (AID 2283456); settings: mRNA level, 48 h; actives raise or lower the signal
In short: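 Using one lot of HepaRG hepatic cells kept in 0.5% DMSO, the team applied test chemicals in duplicate, half-log dilutions from 100 uM, for 48 h. Expression, normalised to ACTB/GAPDH/POLR2A, was compared with vehicle in either direction.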

[11] = read-out: growth arrest and DNA damage 45 (GADD45A), GADD45A (gene 1647); test: LTEA_HepaRG_GADD45A: Life Technologies and Expression Analysis (LTEA) Assay for growth arrest and DNA damage 45 (GADD45A) using HepaRG (AID 2283458); settings: mRNA level, 48 h; actives raise or lower the signal
In short: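 HepaRG, 48 h exposure, 8 conc. (top 100 uM, half-log steps), 0.5% DMSO vehicle, duplicates. Read-out: qRT-PCR mRNA level, housekeeping-normalized (ACTB/GAPDH/POLR2A). Curves fit bidirectionally vs DMSO baseline.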

[12] = read-out: Forkhead box O3 (FOXO3), FOXO3 (gene 2309); test: LTEA_HepaRG_FOXO3: Life Technologies and Expression Analysis (LTEA) Assay for Forkhead box O3 (FOXO3) using HepaRG (AID 2283459); settings: mRNA level, 48 h; actives raise or lower the signal
In short: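 Gene-expression endpoint: FOXO3 transcript level by qRT-PCR in HepaRG cultures treated 48 h with chemicals up to 100 uM (half-log, 0.5% DMSO vehicle).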

[13] = read-out: ABC Transporter (ABCB1), ABCB1 (gene 5243); test: LTEA_HepaRG_ABCB1: Life Technologies and Expression Analysis (LTEA) Assay for ABC Transporter (ABCB1) using HepaRG (AID 2283460); settings: mRNA level, 48 h; actives raise or lower the signal
In short: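 Human liver HepaRG line treated 48 h with up to 100 uM compound (eight half-log points, 0.5% DMSO); ABCB1 mRNA change fitted bidirectionally against DMSO controls.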

[14] = read-out: ABC Transporter (ABCC3), ABCC3 (gene 8714); test: LTEA_HepaRG_ABCC3: Life Technologies and Expression Analysis (LTEA) Assay for ABC Transporter (ABCC3) using HepaRG (AID 2283462); settings: mRNA level, 48 h; actives raise or lower the signal
In short: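 Human HepaRG, 48 h dosing, 8-pt half-log series from 100 uM, 0.5% DMSO vehicle, duplicates. ABCC3 mRNA by TaqMan qRT-PCR, housekeeping-normalized; bidirectional curve fit vs DMSO.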

[15] = read-out: ABC Transporter (ABCB11), ABCB11 (gene 8647); test: LTEA_HepaRG_ABCB11: Life Technologies and Expression Analysis (LTEA) Assay for ABC Transporter (ABCB11) using HepaRG (AID 2283463); settings: mRNA level, 48 h; actives raise or lower the signal
In short: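 Using HepaRG cultures held in 0.5% DMSO, chemicals were tested at half-log dilutions from 100 uM for 48 h. Induction or suppression of ABCB11 mRNA, normalized to ACTB, GAPDH and POLR2A, was fitted bidirectionally against vehicle.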

[16] = read-out: ABC Transporter (ABCC2), ABCC2 (gene 1244); test: LTEA_HepaRG_ABCC2: Life Technologies and Expression Analysis (LTEA) Assay for ABC Transporter (ABCC2) using HepaRG (AID 2283464); settings: mRNA level, 48 h; actives raise or lower the signal
In short: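 HepaRG, 48 h post-plating; serum-free induction medium; cpd 8-pt, 100 uM top, half-log, 0.5% DMSO, duplicate, 48 h. Readout: ABCC2 mRNA by qRT-PCR, norm. ACTB/GAPDH/POLR2A. Bidirectional fit vs DMSO baseline.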

[17] = read-out: Broad substrate specificity ATP-binding cassette transporter ABCG2 (Homo sapiens) (UniProt Q9UNQ0); test: LTEA_HepaRG_ABCG2: Life Technologies and Expression Analysis (LTEA) Assay for ABC Transporter (ABCG2) using HepaRG (AID 2283465); settings: mRNA level, 48 h; actives raise or lower the signal
In short: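 Gene expression of ABCG2 in HepaRG liver cells is quantified by qRT-PCR following 48 h exposure across an eight-point series topping at 100 uM. Values come from bidirectional fitting relative to DMSO vehicle.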

[18] = read-out: ATP-citrate lyase (ACLY), ACLY (gene 47); test: LTEA_HepaRG_ACLY: Life Technologies and Expression Analysis (LTEA) Assay for ATP-citrate lyase (ACLY) using HepaRG (AID 2283466); settings: mRNA level, 48 h; actives raise or lower the signal
In short: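 ACLY expression changes in human HepaRG liver cells are quantified by qRT-PCR after 48 h exposure to test chemicals (maximum 100 uM, half-log steps). Values are fitted in both directions relative to 0.5% DMSO vehicle.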

[19] = read-out: growth arrest and DNA damage 45 (GADD45B), GADD45B (gene 4616); test: LTEA_HepaRG_GADD45B: Life Technologies and Expression Analysis (LTEA) Assay for growth arrest and DNA damage 45 (GADD45B) using HepaRG (AID 2283461); settings: mRNA level, 48 h; actives raise or lower the signal
In short: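 HepaRG, ~100,000 cells/well, 48 h plating; serum-free induction medium; cpd 100 uM top, half-log x8, 0.5% DMSO, duplicate, 48 h; lysis in RLT, RNA isolation, qRT-PCR; norm ACTB/GAPDH/POLR2A; bidirectional fit vs DMSO.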

[20] = CEETOX_H295R_TESTO: CeeTox H295R High-throughput Steroidogenesis Assay for Testosterone (TESTO) (AID 2283457); settings: actives raise or lower the signal;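 also: cells exposed to chemicals for 48 h before medium collection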
In short: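 H295R, passage ≤10, 48 h dosing; media extracted with MTBE → HPLC-MS/MS for testosterone; 7-pt standard curve sets LLOQ/ULOQ; bidirectional fit vs DMSO; MTT viability same wells.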

Measured: AC50

Broad substrate specificity ATP-binding cassette transporter ABCG2 (Homo sapiens), sequence (Q9UNQ0 whole entry, looked up): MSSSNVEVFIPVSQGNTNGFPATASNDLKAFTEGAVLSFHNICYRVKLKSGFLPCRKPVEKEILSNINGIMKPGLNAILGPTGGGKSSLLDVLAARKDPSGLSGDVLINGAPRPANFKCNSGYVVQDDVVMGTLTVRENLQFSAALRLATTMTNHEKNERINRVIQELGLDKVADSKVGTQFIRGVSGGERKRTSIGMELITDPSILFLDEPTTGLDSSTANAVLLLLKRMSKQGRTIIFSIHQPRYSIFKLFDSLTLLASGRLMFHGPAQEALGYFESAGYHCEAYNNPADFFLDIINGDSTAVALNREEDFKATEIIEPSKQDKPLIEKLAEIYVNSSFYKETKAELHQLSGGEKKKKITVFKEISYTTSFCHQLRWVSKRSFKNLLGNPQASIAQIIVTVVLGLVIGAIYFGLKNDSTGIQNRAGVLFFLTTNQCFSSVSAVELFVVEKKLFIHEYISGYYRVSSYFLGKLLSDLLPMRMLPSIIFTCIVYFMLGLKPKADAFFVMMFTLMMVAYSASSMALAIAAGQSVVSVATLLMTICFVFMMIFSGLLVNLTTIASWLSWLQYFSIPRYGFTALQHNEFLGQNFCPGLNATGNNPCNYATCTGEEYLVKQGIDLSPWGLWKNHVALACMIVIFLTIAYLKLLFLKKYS
Fatty acid synthase (Homo sapiens), sequence (P49327 whole entry, looked up): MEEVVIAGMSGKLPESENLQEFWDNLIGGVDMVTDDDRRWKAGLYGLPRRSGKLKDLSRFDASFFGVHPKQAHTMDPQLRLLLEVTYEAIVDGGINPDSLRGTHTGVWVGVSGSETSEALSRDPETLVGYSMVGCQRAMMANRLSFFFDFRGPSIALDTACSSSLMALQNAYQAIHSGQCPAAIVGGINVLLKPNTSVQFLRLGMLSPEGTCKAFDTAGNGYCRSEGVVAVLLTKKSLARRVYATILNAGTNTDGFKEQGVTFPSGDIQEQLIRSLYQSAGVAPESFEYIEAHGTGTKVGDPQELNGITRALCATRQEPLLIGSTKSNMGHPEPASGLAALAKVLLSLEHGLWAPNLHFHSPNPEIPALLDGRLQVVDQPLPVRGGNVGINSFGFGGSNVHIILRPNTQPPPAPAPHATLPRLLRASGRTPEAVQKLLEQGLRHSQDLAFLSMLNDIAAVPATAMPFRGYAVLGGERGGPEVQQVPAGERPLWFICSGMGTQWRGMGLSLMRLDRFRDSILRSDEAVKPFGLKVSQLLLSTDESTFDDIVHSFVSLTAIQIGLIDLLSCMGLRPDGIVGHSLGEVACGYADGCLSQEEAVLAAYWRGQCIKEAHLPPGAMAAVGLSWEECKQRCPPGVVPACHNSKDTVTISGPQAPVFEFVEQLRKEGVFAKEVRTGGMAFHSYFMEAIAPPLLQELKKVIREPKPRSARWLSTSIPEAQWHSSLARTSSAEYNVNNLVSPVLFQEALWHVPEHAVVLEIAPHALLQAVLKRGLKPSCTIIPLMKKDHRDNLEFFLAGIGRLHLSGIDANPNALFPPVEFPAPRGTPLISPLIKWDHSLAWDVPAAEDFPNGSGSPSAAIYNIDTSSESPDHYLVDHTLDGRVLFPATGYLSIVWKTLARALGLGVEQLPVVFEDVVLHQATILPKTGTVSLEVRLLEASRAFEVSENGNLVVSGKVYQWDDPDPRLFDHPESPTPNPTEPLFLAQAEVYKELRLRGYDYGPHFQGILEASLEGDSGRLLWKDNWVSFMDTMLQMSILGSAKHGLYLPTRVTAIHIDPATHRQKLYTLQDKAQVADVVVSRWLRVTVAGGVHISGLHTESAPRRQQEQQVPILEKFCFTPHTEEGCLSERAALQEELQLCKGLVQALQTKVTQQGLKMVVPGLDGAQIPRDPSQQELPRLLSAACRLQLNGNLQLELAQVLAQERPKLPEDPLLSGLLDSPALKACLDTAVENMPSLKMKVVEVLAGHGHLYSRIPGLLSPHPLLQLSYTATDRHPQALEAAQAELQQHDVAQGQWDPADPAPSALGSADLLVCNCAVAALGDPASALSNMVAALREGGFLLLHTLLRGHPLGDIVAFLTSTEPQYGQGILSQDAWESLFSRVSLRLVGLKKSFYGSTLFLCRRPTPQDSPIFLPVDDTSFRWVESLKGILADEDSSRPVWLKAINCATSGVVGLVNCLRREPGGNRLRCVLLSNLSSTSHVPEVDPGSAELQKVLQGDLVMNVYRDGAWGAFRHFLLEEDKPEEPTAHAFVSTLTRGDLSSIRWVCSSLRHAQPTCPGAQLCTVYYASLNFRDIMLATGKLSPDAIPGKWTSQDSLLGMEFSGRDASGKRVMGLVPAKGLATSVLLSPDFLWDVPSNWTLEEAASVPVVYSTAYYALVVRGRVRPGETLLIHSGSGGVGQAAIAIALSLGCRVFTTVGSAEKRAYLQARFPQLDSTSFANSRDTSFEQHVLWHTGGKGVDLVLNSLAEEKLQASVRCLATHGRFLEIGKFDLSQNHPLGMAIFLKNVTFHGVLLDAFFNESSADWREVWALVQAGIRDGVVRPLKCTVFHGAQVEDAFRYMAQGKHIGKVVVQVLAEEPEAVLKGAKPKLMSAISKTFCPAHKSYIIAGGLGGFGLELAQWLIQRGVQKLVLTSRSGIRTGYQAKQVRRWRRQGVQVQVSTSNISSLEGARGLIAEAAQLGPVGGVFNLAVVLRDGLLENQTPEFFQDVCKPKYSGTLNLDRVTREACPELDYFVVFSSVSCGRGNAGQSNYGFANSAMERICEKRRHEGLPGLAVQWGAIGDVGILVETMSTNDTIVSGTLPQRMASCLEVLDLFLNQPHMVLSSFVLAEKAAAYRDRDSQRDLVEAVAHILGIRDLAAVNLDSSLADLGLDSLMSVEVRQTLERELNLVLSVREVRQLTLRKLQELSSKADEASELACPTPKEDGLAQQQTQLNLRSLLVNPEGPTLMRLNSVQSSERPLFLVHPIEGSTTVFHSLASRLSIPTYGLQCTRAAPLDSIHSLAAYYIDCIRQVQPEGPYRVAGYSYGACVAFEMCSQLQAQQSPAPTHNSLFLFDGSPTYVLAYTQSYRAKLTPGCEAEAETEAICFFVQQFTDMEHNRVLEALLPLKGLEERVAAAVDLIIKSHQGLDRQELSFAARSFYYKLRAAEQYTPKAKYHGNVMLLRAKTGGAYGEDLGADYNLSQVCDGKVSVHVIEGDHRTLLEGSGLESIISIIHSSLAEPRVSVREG

O=[N+]([O-])c1cc(C(F)(F)F)c(Cl)c([N+](=O)[O-])c1Nc1ncc(C(F)(F)F)cc1Cl
inactive: [1] | [3] | [4] | [10] | [13]
active: [2] 50 µM | [5] 14.8 µM | [6] 29.2 µM | [7] 27.7 µM | [8] 9.68 µM | [9] 40.9 µM | [11] 33.6 µM | [12] 35.6 µM | [14] 13.2 µM | [15] 15.8 µM | [16] 67.9 µM | [17] 50 µM | [18] 50 µM

CNC(=O)ON=C(C)SC
active: [15] 16.7 µM
not listed: [20]
inactive: all other assays above

CCCCN(CC)c1c([N+](=O)[O-])cc(C(F)(F)F)cc1[N+](=O)[O-]
active: [8] 35.4 µM
not listed: [20]
inactive: all other assays above

CC(C)N(C(=O)SCC(Cl)=C(Cl)Cl)C(C)C
active: [8] 67.5 µM
not listed: [20]
inactive: all other assays above

COc1ccc(C(=CC(=O)N2CCOCC2)c2ccc(Cl)cc2)cc1OC
active: [8] 50 µM | [20] 32.8 µM | [16] 11 µM
not listed: [19]
inactive: all other assays above

CC(C)[C@H](C(=O)O[C@H](C#N)c1cccc(Oc2ccccc2)c1)c1ccc(Cl)cc1
active: [8] 34.8 µM | [13] 23.2 µM | [16] 50 µM | [17] 37 µM
not listed: [19] | [20]
inactive: all other assays above
